HT1080-NT tox: qHTS for induction of synthetic lethality in tumor cells producing 2HG: qHTS for the HT-1080-NT fibrosarcoma cell line; Potency, µM (series often up to 46.1 µM), hits mostly cytotoxic; 360,000 compounds, 1.6% hits; HT-1080-NT fibrosarcoma viability, CellTiter-Glo ATP luminescence, 48 h; AID 686970, 2013;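 note: NT is the 2HG producing partner of a matched IDH1 knockdown line; nearly all actives have a fitted effect of over 55% in size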
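A 48-hour cytotoxicity screen used HT-1080-NT cells plated 2 hours before compound delivery. ATP-based CellTiter-Glo luminescence measured viability, normalized to DMSO and no-cell controls.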
ALOX12 inh: Primary qHTS assay for inhibitors of human arachidonate 12S-lipoxygenase (ALOX12): Round 2; purified 12hLO, xylenol orange hydroperoxide absorbance; Potency, µM (titrated, usually from 108 µM), hits mostly inhibitors; 580,000 compounds, 1.1% hits; Polyunsaturated fatty acid lipoxygenase ALOX12 (Homo sapiens), P18054
Target sequence (P18054 whole entry, looked up): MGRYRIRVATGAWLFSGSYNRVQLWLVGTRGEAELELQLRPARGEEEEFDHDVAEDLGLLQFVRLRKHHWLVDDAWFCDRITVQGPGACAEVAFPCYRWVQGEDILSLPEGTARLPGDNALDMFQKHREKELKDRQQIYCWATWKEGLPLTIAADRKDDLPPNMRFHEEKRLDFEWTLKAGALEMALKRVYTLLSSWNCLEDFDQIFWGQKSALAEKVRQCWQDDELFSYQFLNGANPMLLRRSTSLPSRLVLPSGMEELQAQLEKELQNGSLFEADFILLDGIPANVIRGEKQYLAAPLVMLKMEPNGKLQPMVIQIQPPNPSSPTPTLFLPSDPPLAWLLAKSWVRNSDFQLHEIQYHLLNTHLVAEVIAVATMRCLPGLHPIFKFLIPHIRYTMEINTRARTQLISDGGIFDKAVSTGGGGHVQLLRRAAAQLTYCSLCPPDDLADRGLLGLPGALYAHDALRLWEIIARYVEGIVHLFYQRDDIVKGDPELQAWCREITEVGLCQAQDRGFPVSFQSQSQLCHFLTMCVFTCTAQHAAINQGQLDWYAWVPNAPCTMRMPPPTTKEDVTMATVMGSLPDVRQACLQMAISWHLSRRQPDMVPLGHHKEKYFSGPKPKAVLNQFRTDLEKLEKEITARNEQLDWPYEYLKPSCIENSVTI
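Purified human 12hLO (150 nM final) in 25 mM Hepes, 0.01% Triton X-100, pH 7.0 was preincubated 15 min at room temperature with compound. Then 40 uM arachidonic acid was added, 30 min. Hydroperoxide was read by Fe-XO absorbance ratio 573/405 nm.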
HT1080 IDH1KD tx: qHTS for induction of synthetic lethality in tumor cells producing 2HG: qHTS for the HT-1080-IDH1KD cell line; AID 686971, 2013; 360,000 compounds, 2% hits; HT-1080 IDH1 knockdown viability, ATP luminescence, 48 h; Potency, µM (highest dose often 46.1 µM), usual class: cytotoxic
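Luminescent ATP read-out (CellTiter-Glo, 10 min at room temperature) after 48 h compound exposure at 37 °C gave viability of IDH1-knockdown HT-1080 cells. Activity was normalised to DMSO and cell-free wells, then fitted as concentration-response curves.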
DT40 TDP1 CPT: qHTS for Inhibitors of human tyrosyl-DNA phosphodiesterase 1 (TDP1): qHTS in cells in presence of CPT | chicken DT40 Tdp1-/-;hTDP1 cells + 20 nM CPT, ATP luminescence, 48 h | Potency, µM (top dose mostly 46.2 µM), actives largely listed as inhibitors | 420,000 compounds, 12% hits; note: nearly all actives have a fitted effect of over 55% in size
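Chicken DT40 Tdp1-/- cells complemented with human TDP1, 400 cells/well, exposed to compounds plus 20 nM camptothecin for at least 48 h at 37 C; viability read as ATP content by CellTiter-Glo luminescence.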
TDP1 cell noCPT: qHTS for Inhibitors of human tyrosyl-DNA phosphodiesterase 1 (TDP1): qHTS in cells in absence of CPT; AID 686978, 2013; 420,000 compounds, 15% hits; Potency, µM (series often up to 46.2 µM), usual class: inhibitors; DT40 Tdp1-/- hTDP1 cells, no CPT, ATP luminescence, 48 h; note: nearly all actives have a fitted effect of over 55% in size
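Seeded 400 DT40-hTDP1 cells/well (vehicle DMSO, no 20 nM CPT); pinned compounds; ≥48 hr at 37 °C; CellTiter-Glo luminescence as viability measure.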
IL1B secr inh: qHTS for Inhibitors of Inflammasome Signaling: IL-1-beta AlphaLISA Primary Screen | activity change, % at 57.5 µM | AID 743279, 2014 | 360,000 compounds, 4.7% hits | THP-1 LPS/ATP IL-1B secretion, AlphaLISA, 16 h; active compounds read low; in the data active = activity change below about -50%; inconclusive = mostly about -30% to -49%
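THP-1 cells pretreated 1 hr with compounds (up to 57.5 uM final), then stimulated with LPS (250 ng/mL final) plus ATP (1.25 mM final); secreted IL-1B measured by AlphaLISA after 16 hr, decreased signal indicating inhibition.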
Numbers stand for hits. Many of the other results were omitted from the sample, so hits are more common in it than they were. Unless noted, calls come from the whole dose curve; as a rule, active = well fitted curve in the direction sought with a large enough effect; inconclusive = small, poorly fitted or top-dose-only effect, or another doubt; inactive = no such curve, though single readings can be large; an effect the other way counts as inactive or inconclusive.

For CCc1c(C)nc2c(-c3ccccc3)c(C)[nH]n2c1=O the results were HT1080-NT tox inactive, ALOX12 inh inactive, HT1080 IDH1KD tx inactive, DT40 TDP1 CPT inactive, TDP1 cell noCPT inactive and IL1B secr inh inactive.
For Cc1ccccc1C(=O)N1CCC2(CC1)OCC(C(=O)N1CCCC1)N2C(=O)c1ccc(F)cc1 (configuration not stated) the results were ALOX12 inh inactive.
COC(=O)c1cn[nH]c1NC(=S)Nc1ccc(Cl)c(Cl)c1 was read as HT1080-NT tox inconclusive, ALOX12 inh inactive, HT1080 IDH1KD tx inconclusive, DT40 TDP1 CPT inconclusive, TDP1 cell noCPT 25.1µM and IL1B secr inh inactive.
For CCOC(=O)c1[nH]c2ccccc2c1NC(=O)C12CC3CC(CC(C3)C1)C2 the results were ALOX12 inh inactive.
Cc1ccccc1-c1nn(-c2ccc(F)cc2F)cc1CN1CCC(O)CC1 was read as ALOX12 inh inactive.
CC1=NN(c2ccccc2)C(=O)/C1=C\C=C1/N(C)c2ccccc2C1(C)C was read as HT1080-NT tox inactive, ALOX12 inh inconclusive, HT1080 IDH1KD tx inactive, DT40 TDP1 CPT inconclusive, TDP1 cell noCPT inconclusive and IL1B secr inh -85.5.
Screening O=C(Nc1ccc(F)cc1F)c1ncoc1-c1cccc(Cl)c1 returned ALOX12 inh inactive.
For O=C(Nc1cccc(-c2nnc3n2CCCC3)c1)c1cnccn1 the results were ALOX12 inh inactive.
COc1ccc(Cn2c(C(=O)O)c(CNCc3ccc(OC)cc3OC)c3ccc(C)cc32)cc1 was read as ALOX12 inh inconclusive, DT40 TDP1 CPT 15µM and TDP1 cell noCPT 9.2µM.
`CC(C)(C)c1ccc(NC(=O)COC(=O)c2ccccc2OCC(=O)Nc2ccc(Br)cc2)cc1` gave DT40 TDP1 CPT 16µM and TDP1 cell noCPT inconclusive.
Screening O=C(CCC1CCCN(C(=O)C2=CCCC2)C1)N1CCN(c2ccccn2)CC1 (configuration not stated) returned HT1080-NT tox inactive, ALOX12 inh inactive, HT1080 IDH1KD tx inactive, DT40 TDP1 CPT inactive, TDP1 cell noCPT 23µM and IL1B secr inh inactive.
C=C(C(=O)c1ccccc1)C(C(=C)C(=O)c1ccccc1)c1ccc(OC)cc1 was read as HT1080-NT tox inactive, ALOX12 inh inactive, HT1080 IDH1KD tx inactive, DT40 TDP1 CPT 10µM, TDP1 cell noCPT 5.2µM and IL1B secr inh -61.
CSC1=C(C#N)C(=O)NC(c2ccc(Cl)cc2)S1 (configuration not stated) was read as HT1080-NT tox inactive, ALOX12 inh inactive, HT1080 IDH1KD tx inactive, DT40 TDP1 CPT inconclusive, TDP1 cell noCPT 16µM and IL1B secr inh inconclusive.
`Cc1nc(-c2ccccc2)sc1CCNC(=O)C(=O)Nc1ccc(F)c(Cl)c1` gave ALOX12 inh inactive.
For Cc1c(CCOC(=O)c2ccc(Cl)cc2Cl)sc[n+]1CC(=O)c1ccc(Br)cc1 the results were HT1080-NT tox inactive, ALOX12 inh inconclusive, HT1080 IDH1KD tx inactive, DT40 TDP1 CPT inconclusive, TDP1 cell noCPT 18µM and IL1B secr inh inconclusive.
`CCOc1ccc(OCc2ccc(C(=O)NCc3ccncc3)o2)cc1` gave HT1080-NT tox inactive, ALOX12 inh inactive, HT1080 IDH1KD tx inactive, DT40 TDP1 CPT 16µM, TDP1 cell noCPT inactive and IL1B secr inh inconclusive.
For Cc1cccc(CSCCNC(=S)Nc2ccccc2)c1 the results were HT1080-NT tox inactive, ALOX12 inh inconclusive, HT1080 IDH1KD tx inactive, DT40 TDP1 CPT inconclusive, TDP1 cell noCPT 18.4µM and IL1B secr inh inconclusive.
For C=C(C)C1CC=C(C)/C(=N/O)C1 (configuration not stated) the results were ALOX12 inh inactive.
NC(=O)c1nnn([C@H]2CCN3C(=O)[C@@H](Cc4ccccc4)NC(=O)[C@@H]3C2)c1C(N)=O was read as ALOX12 inh inactive.
For COc1cccc(N2CCN(C(=O)C3CCN(S(=O)(=O)c4cccs4)CC3)CC2)c1 the results were HT1080-NT tox inactive, ALOX12 inh inactive, HT1080 IDH1KD tx inactive, DT40 TDP1 CPT inconclusive, TDP1 cell noCPT 13µM and IL1B secr inh inactive.
Screening Cc1nnc(-c2ccc(Oc3ccc(Br)cc3)c([N+](=O)[O-])c2)o1 returned HT1080-NT tox inactive, ALOX12 inh inactive, HT1080 IDH1KD tx inactive, DT40 TDP1 CPT inconclusive, TDP1 cell noCPT 13µM and IL1B secr inh inactive.
Screening CC(=O)NC(NC(C)=O)c1ccccc1F returned ALOX12 inh inactive.
For Cc1nc(N2CCCCC2)n(CC(=O)Nc2cccc(Br)c2)c(=O)c1C the results were ALOX12 inh inactive.
Screening COc1cccc(S(=O)(=O)N2CCC3(CC2)C(OC)C(=O)N3c2cccc(F)c2)c1 (configuration not stated) returned ALOX12 inh inactive.
CC(C)CC(=O)Nc1cccc(C(=O)Nc2ccc(C(=O)O)cc2)c1 was read as ALOX12 inh inactive.
COc1ccc(S(=O)(=O)N2CCC(Oc3ncccc3C(=O)N3CCOCC3)C2)cc1 (configuration not stated) was read as ALOX12 inh inactive.
For O=C(Nc1ccc(-c2csc(Nc3cccc(C(F)(F)F)c3)n2)cc1)c1ccccc1 the results were HT1080-NT tox inactive, ALOX12 inh inactive, HT1080 IDH1KD tx inactive, DT40 TDP1 CPT 4.6µM, TDP1 cell noCPT 9.2µM and IL1B secr inh inactive.
`CN1CCN(C(=O)CCN2C(=O)/C(=C\c3ccccc3F)SC2=S)CC1` gave HT1080-NT tox inactive, ALOX12 inh inconclusive, HT1080 IDH1KD tx inconclusive, DT40 TDP1 CPT inactive, TDP1 cell noCPT inconclusive and IL1B secr inh -51.
Cc1ccc2nc(/C(C#N)=C/c3ccc4oc5ccccc5c4c3)[nH]c2c1 was read as ALOX12 inh inactive.

Assay outcomes deposited in PubChem by National Center for Advancing Translational Sciences (NCATS).
